ALDH1A1 inh: ALDH1A1 (human) enzyme inhibition; Purified ALDH1A1, NADH fluorescence, propionaldehyde substrate; Potency, µM (doses to about 75.3 µM), for the others: at the top dose activity, negative = inhibition, hits mostly inhibitors; 220,000 tested, 7.3% active; active = well fitted inhibition curve with a large enough effect, not every such curve was filed as active; inconclusive = small, poorly fitted or top-dose-only effect, or another doubt; inactive = no such curve, though single readings can be large or run the other way;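 also: potency is read from the fitted curve at half-maximal effect; plate controls were no enzyme wells and a reference inhibitor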
KDM4E inh: blocks human JMJD2E demethylase activity; AID 2147; JMJD2E catalytic domain, FDH-coupled NADH fluorescence (FDH is formaldehyde dehydrogenase); 230,000 tested, 1.6% active; B2RXH2; Potency, µM (doses to about 57.1 µM), inactives show at the top dose activity change, negative = inhibition, actives largely listed as inhibitors; active = well fitted inhibition curve with a large enough effect, not every such curve was filed as active; inconclusive = small, poorly fitted or top-dose-only effect, or another doubt; inactive = no such curve, though single readings can be large or run the other way;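 also: potency is read from the fitted curve at half-maximal effect; 0% = wells with enzyme and -100% = buffer wells without enzyme; nearly all actives have a fitted effect of over 50% in size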
Target sequence (B2RXH2 1-337 limits assumed): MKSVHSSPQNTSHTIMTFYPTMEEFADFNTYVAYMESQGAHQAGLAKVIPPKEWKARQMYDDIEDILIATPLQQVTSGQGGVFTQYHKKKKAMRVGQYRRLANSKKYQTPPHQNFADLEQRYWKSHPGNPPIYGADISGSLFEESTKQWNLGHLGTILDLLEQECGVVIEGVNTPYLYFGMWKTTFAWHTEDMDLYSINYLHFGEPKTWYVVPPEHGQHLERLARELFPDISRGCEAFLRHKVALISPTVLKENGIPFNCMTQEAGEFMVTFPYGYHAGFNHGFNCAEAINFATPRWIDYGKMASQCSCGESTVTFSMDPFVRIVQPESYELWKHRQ
CBFb-RUNX1 inh: inhibitors of human CBF-beta and RUNX1 interaction; Q01196+Q13951; AlphaScreen CBFb-His/RUNX1-biotin binding, biochemical; Potency, µM (series often up to 59.8 µM), for inactives: top-dose activity, negative = inhibition, hits mostly inhibitors; 230,000 tested, under 10 active; AID 1477; also: % of control where 0% means no effect
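Bead-based AlphaScreen assay; binding partners His-tagged CBF-beta and biotinylated RUNX1 at 30 nM each. Compound exposure 15 min after a 20-min protein preincubation; bead step 90 min; all steps at room temperature.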
HTT aggregate: mutant huntingtin aggregation inhibition | PC12 HttQ103-GFP aggregates, Acumen cytometry, 40 h | Potency, µM (titrated, usually from 46.1 µM), inactives show at the top dose activity change, negative = inhibition, actives largely listed as inhibitors | 220,000 tested, 1.1% active; also: potency is read from the fitted curve at half-maximal effect; % is scaled to controls: 0 for no effect and ±100 for the full control effect; nearly all actives have a fitted effect of over 60% in size
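Steps: seed 1500 PC12 HTTQ103-GFP cells/well; add tebufenozide, 100 nM final; add compound titration; add ATPLite reagent; quantify GFP aggregates by laser scanning cytometry.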
HTT ATP protect: Huntington cell model cytoprotection by ATP luminescence; PC12 HTT-Q103 induced, cytoprotection, ATP luminescence, 40 h; 230,000 tested, 0.14% active; Potency, µM (doses to about 56.4 µM), without a hit: cytoprotection (ATP increase), most hits filed as activators; also: potency is read from the fitted curve at half-maximal effect; % of control where 0% means no effect; nearly all actives have a fitted effect of over 45% in size
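Compounds were screened for protection of PC12 cells against cell death after tebufenozide induction (100 nM final) of mutant Huntingtin exon 1 (Q103) fused to GFP.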
HPGD block: blocks human HPGD enzyme activity; P15428; purified HPGD, NADH fluorescence kinetic, PGE2 substrate; Potency, µM, for the others: at the highest dose activity change, negative = inhibition, hits mostly inhibitors; 150,000 tested, 4.3% active; AID 894; active = well fitted inhibition curve with a large enough effect, not every such curve was filed as active; inconclusive = small, poorly fitted or top-dose-only effect, or another doubt; inactive = no such curve, though single readings can be large or run the other way; also: potency is read from the fitted curve at half-maximal effect; % is scaled to controls: 0 for no effect and ±100 for the full control effect
Target sequence (P15428 whole entry, looked up): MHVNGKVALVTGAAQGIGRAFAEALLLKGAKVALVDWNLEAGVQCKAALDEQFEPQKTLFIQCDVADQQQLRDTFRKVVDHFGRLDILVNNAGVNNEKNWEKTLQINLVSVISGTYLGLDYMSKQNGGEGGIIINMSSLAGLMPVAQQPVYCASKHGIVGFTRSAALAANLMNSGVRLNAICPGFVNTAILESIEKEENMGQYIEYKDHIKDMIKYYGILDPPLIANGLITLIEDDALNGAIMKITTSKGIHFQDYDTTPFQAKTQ
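NADH formation kinetics: reaction with 30 uM PGE2 and 1 mM NAD+ (final), 20 nM enzyme, Tris-HCl pH 8 with Tween 20, after 15 min compound preincubation at room temperature. Fluorescence change, last versus first of five reads.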
* marks the source's active call; other numbers are inactive results; u = inconclusive; x = no result given; ! = not confirmed by another sample; [ ] = dose if it differs, or a comment. An excerpt weighted towards active compounds, which were near 9.8% of everything screened. Unless noted, calls follow the shape of the dose curve; as a rule, active = well fitted curve in the direction sought with a large enough effect; inconclusive = small, poorly fitted or top-dose-only effect, or another doubt; inactive = no such curve, though single readings can be large; an effect the other way counts as inactive or inconclusive.

SMILES	ALDH1A1 inh	KDM4E inh	CBFb-RUNX1 inh	HTT aggregate	HTT ATP protect	HPGD block
COc1ccc(N2C(=O)NC(=O)/C(=C/c3ccc([N+](=O)[O-])s3)C2=O)cc1	x	20µM*	u	-3%[9.22 µM]	12%[10 µM]	x
CC(C)[C@H]1C(=O)N2CCC[C@@H]2[C@]2(O)O[C@@](NC(=O)[C@H]3C=C4c5cccc6[nH]cc(c56)C[C@H]4N(C)C3)(C(C)C)C(=O)N12	x	x	x	x	-14%	x
CCCc1[nH][nH]c(=O)c1C(c1ccccc1)C(C#N)C#N (configuration not stated)	22µM*	-4%	12%	6%	-14%[10 µM]	u
O=C(Nc1ccc([As](=O)(O)O)cc1)Nc1cccc(Cl)c1Cl	3%[13.5 µM]	x	x	x	0%[10 µM]	-8%
CCOC(=O)CCN(SN(C)C(=O)Oc1cccc2c1OC(C)(C)C2)C(C)C	x	x	14%	x	x	x
CCN(CC)c1ccc(/C=C2/C(=O)NC(=O)N(Cc3ccco3)C2=O)cc1	0.56µM*	-26%	u	-12%	1%[10 µM]	10µM*
O=C1NC(=O)N(CCc2ccc(F)cc2)C(=O)/C1=C/c1ccco1	2.5µM*	-15%	u	11%	-43%	x
CC(=NCc1cccnc1)c1c(O)n(-c2ccccc2)c(=O)[nH]c1=O	-2%	1%	-1%	-1%	-16%	-3%
Clc1ccc(C2=CCC[C@H]3CC[C@@H]2N3)cn1	10µM*	-9%	-7%[21.7 µM]	x	28%	-14%
CC(C)[C@]1(NC(=O)[C@H]2C=C3c4cccc5[nH]cc(c45)C[C@H]3N(C)C2)O[C@@]2(O)[C@H]3CCCN3C(=O)[C@H](Cc3ccccc3)N2C1=O	x	x	x	x	6%	x
COC(=O)C1=Nc2ccccc2/C1=C\c1c(O)n(-c2ccc(Br)cc2)c(=O)[nH]c1=O	4%	4%	18%	13%	x	18µM*
c1cc2c(cc1[C@H]1OC[C@@H]3[C@H]1CO[C@H]3c1ccc3c(c1)OCO3)OCO2	-1%	-15%	19%[21.7 µM]	x	-8%[1.9 µM]	-21%
CCCCn1c(O)c(C(CC)=Nc2ccc(OC)cc2OC)c(=O)[nH]c1=O	5%	2%	4%	-24%	-15%	16µM*
CCCCCCC[n+]1ccc(-c2cc[n+](CCCCCCC)cc2)cc1	-2%	0%	3%	u	0.89µM*!	-4%
CC(C)C#N	16%	x	6%[21.7 µM]	x	-4%	-14%
Cc1ccc(/C=C2\C(=O)NC(=O)N(CC3CCCO3)C2=O)s1 (configuration not stated)	x	u	9%	6%[9.22 µM]	6%[10 µM]	x
Cc1cnc[nH]1	0.28µM*	x	-18%[21.7 µM]	x	-4%	-14%
CCN1/C(=C\C=C\C2=[N+](CC)c3ccccc3C2(C)C)C(C)(C)c2ccccc21	6%	-10%	u	0.56µM*	-110%	-7%
N#CC(C#N)=Cc1ccc(O)cc1	x	x	6%	x	x	x
O=C1CC2(CCCC2)CC(=O)N1CCCCN1CCN(c2ncccn2)CC1	3.5µM*	u	-10%	16%	u	5%
COC(=O)c1nc(-c2ccc3c(n2)C(=O)C(N)=C(OC)C3=O)c(N)c(-c2ccc(OC)c(OC)c2O)c1C	x	20µM*	-7%	-10%[9.22 µM]	-19%[10 µM]	x
O=c1ccc2cc(OC3OC(CO)C(O)C(O)C3O)c(O)cc2o1 (configuration not stated)	u	x	21%[21.7 µM]	x	-8%[1.9 µM]	u
O=C1C[C@@H]2OCC=C3CN4CC[C@]56c7ccccc7N1[C@H]5[C@@H]2[C@H]3C[C@@H]46	x	x	x	x	1%	x
OCC(Br)(Br)Br	x	x	-13%	x	x	x
CC(=O)CC(c1ccccc1)c1c(O)c2ccc(O)cc2oc1=O (configuration not stated)	x	x	6%	x	x	x
SMILES	ALDH1A1 inh	KDM4E inh	CBFb-RUNX1 inh	HTT aggregate	HTT ATP protect	HPGD block
O=C(O)[C@H](Cc1cnc[nH]1)N1C(=O)c2ccccc2C1=O	-7%[13.5 µM]	x	x	x	-1%[10 µM]	-1%
Cc1cc(Cl)ccc1C(=O)C1CCCN(Cc2ccon2)C1 (configuration not stated)	-3%	-6%	5%	-12%	-22%	x
O=C/C=C/c1ccccc1	13µM*!	x	5%	23%	10%	-9%
CCC(=NCc1ccc2c(c1)OCO2)c1c(O)n(C)c(=O)n(C)c1=O	-1%	1%	5%	20µM*	-25%[0.074 µM]	x
O=C1C=CC(=O)c2c(O)cccc21	13µM*	7.1µM*	x	x	-72%	14µM*
Cc1ccc(NC(=S)NCC2CCCO2)cc1 (configuration not stated)	-13%	4%	-9%	-7%	-32%	25µM*
O=[N+]([O-])c1c(Cl)c(Cl)c(Cl)c(Cl)c1Cl	2%	x	5%[21.7 µM]	x	-22%	-7%
C[C@H]1O[C@H](O[C@H]2[C@H](O)[C@@H](O)[C@@H](O)[C@H](O)[C@@H]2O)[C@@H](N)C[C@@H]1NC(=N)C(=O)O	u	1%	x	x	x	-1%
CCCc1cc2c(n1Cc1ccco1)C(C)C1CN(C(=O)c3ccccc3)C(C)(C(=O)OC)C21 (configuration not stated)	u	u	14%	x	-2%	u
Oc1ccc([C@H](O)C2CCCCN2)cc1O (some centres not stated)	5%[13.5 µM]	x	x	x	x	1%
CCC1(CC)CCNC1=O	x	x	16%	x	x	x
O=Cc1cn(Cc2cccc([N+](=O)[O-])c2)c2ccccc12	4µM*	5%	-9%	11%	-16%[10 µM]	-17%
O=S(=O)(NCCO)c1cc[c]([Sb])cc1	5%[13.5 µM]	x	x	x	x	-2%
CCC(=NCc1cccnc1)c1c(O)n(Cc2ccccc2)c(=O)[nH]c1=O	u	3%	14%	-1%	-16%	16µM*
C=C(C)C#N	-8%	x	4%[21.7 µM]	x	-1%	-4%
N#CC(Cl)(Cl)Cl	20µM*	x	8%[21.7 µM]	x	-13%	-3%
O=C1NC(=O)N(c2cccc(Cl)c2)C(=O)/C1=C\c1ccc(Sc2nc3ccccc3[nH]2)o1	22µM*	u	u	-10%	4%[10 µM]	7.9µM*
S=C=NCc1ccccc1	2.8µM*	1%	14%	x	-20%	u
CCCCCCCCCCCCOCCOCCOCCOCCOCCOCCOCCOCCOCCO	x	x	16%	u	-78%	x
CNc1ccc2oc(C[C@H]3O[C@]4(CC[C@H]3C)O[C@H]([C@H](C)C(=O)c3ccc[nH]3)[C@H](C)C[C@H]4C)nc2c1C(=O)O	u	u	-16%[21.7 µM]	x	-58%	u

Screening data as filed in PubChem BioAssay.
